Bioassay records: PubChem, National Center for Advancing Translational Sciences (NCATS)
Sampled rows, rich in hits. Any-hit rate of the full collection: about 12%.
JMJD2A Tudor = blocks the human JMJD2A Tudor domain. 390,000 tested, 4.4% active. Potency, µM (titrated, usually from 114 µM), actives largely listed as inhibitors. AlphaScreen JMJD2A-Tudor / H3K4me3 peptide binding. AID 504339. O75164; also: nearly all actives have a fitted effect of over 50% in size
HP1b binding inh = HP1-beta chromodomain-methylated histone interaction inhibition; P83916; AlphaScreen HP1-beta / biotin-H3K9me3 peptide binding; Potency, µM (highest dose often 114 µM), actives largely listed as inhibitors; 390,000 tested, 0.56% active; also: nearly all actives have a fitted effect of over 70% in size
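HP1-beta protein (50 nM final) preincubated 30 min at room temperature with biotinylated H3(1-18)K9me3 peptide (50 nM) in PBS pH 7.4, 0.01% Tween-20, then compound added for 30 min. AlphaScreen streptavidin donor/nickel chelate acceptor beads (10 ug/mL final), 30 min dark, luminescence read.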
PLK1 PBD block = PLK1 (human) polo-box domain binding inhibition; AID 720504; 360,000 tested, 2.8% active; Potency, µM, most hits filed as inhibitors; Plk1 PBD binding of FITC phosphopeptide, fluorescence polarization; also: series mostly up to about 57 µM; nearly all actives have a fitted effect of over 65% in size
G9a inh = inhibitors of human histone lysine methyltransferase G9a; Q96KQ7; G9a H3K9 monomethylation, AlphaScreen, 2 h; Potency, µM (doses to about 102 µM), most hits filed as inhibitors; 350,000 tested, 8.8% active; AID 504332; also: nearly all actives have a fitted effect of over 75% in size
Target sequence (Q96KQ7 913-1193 limits assumed): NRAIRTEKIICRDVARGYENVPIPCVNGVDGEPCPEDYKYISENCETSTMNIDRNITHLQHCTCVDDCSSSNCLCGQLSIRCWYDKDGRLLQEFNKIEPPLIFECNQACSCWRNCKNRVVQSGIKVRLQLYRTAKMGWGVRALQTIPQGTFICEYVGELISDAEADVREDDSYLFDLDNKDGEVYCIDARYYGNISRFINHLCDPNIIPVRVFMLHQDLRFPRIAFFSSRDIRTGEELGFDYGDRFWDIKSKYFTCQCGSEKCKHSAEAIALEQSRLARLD
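AlphaScreen detection with an anti-monomethyl H3K9 antibody quantified product after a 2 h room-temperature reaction containing 500 nM biotinylated H3K9 peptide, 20 µM SAM and 20 nM enzyme, which had been preincubated 15 min with compound.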
BAZ2B block = blocks human BAZ2B; AlphaScreen BAZ2B-H3K14Ac peptide displacement; Q9UIF8; Potency, µM (series often up to 114 µM), hits mostly inhibitors; 360,000 tested, 4.4% active; AID 504333; also: nearly all actives have a fitted effect of over 60% in size
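Compounds, titrated to a top concentration of 110 uM, were incubated 30 min at room temperature with preformed BAZ2B/acetyl-K14 H3 peptide complex (50 nM each). Proximity signal was measured by AlphaScreen after 20 min with beads.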
PI5P4K alpha inh = blocks human PI5P4K alpha kinase activity. P48426. PI5P4Kalpha enzyme, ADP-Glo luminescence, 60 min; stronger effect = lower value. max response, %. 330,000 tested, 1.2% active; active = max response of -50% or lower; inconclusive = between -30% and -50%; inactive = -30% or higher; also: value at the top dose of about 77 µM
Target sequence (P48426 whole entry, looked up): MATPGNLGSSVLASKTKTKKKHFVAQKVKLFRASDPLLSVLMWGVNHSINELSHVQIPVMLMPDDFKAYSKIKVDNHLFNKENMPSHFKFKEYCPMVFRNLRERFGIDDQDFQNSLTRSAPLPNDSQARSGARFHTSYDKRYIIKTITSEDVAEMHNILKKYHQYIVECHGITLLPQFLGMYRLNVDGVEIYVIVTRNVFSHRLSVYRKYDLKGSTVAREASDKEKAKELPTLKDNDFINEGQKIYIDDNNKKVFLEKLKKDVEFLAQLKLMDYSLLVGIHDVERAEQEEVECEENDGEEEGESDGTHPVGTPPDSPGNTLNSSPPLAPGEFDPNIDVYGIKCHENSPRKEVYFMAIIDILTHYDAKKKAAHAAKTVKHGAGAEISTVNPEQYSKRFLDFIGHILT
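Luminescence from ADP-Glo served as readout of PI5P4Kalpha activity in a qHTS format. Reaction: enzyme, substrate, compound, ATP at 5 microM final, 60 min at RT.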
Of the large screens only hits and unclear results are named; the others gave an inactive call; ! = not active in a repeat. Unless noted, calls follow the shape of the dose curve; as a rule, active = well fitted curve in the direction sought with a large enough effect; inconclusive = small, poorly fitted or top-dose-only effect, or another doubt; inactive = no such curve, though single readings can be large; an effect the other way counts as inactive or inconclusive.

Cc1ccccc1-c1nnc(SCC(=O)N(C)C2CCCCC2)o1	none (no result: PLK1 PBD block, PI5P4K alpha inh)
COc1cc(/C=N/n2c(C3CCCCC3)n[nH]c2=S)cc(Br)c1O	JMJD2A Tudor 12.6µM, G9a inh 25.1µM, PI5P4K alpha inh -62.0
Cc1cc(N2CCOCC2)nc2ccc(NC(=O)C3CCCCC3)cc12	none (no result: PLK1 PBD block, G9a inh, BAZ2B block, PI5P4K alpha inh)
Cc1cc(C)n(-c2ccc(Oc3ccccc3)c(S(=O)(=O)O)c2)n1	JMJD2A Tudor 89µM, G9a inh inconclusive (no result: PLK1 PBD block)
COc1ccc(CNC(=O)CCC2N=C3c4ccccc4N=C(SCc4cccc(F)c4)N3C2=O)cc1 (stereo unspecified)	none (no result: PLK1 PBD block, PI5P4K alpha inh)
COc1ccc(-c2nc3n(n2)C(c2ccccc2F)C(C(=O)Nc2cccnc2)=C(C)N3)cc1OC (stereo unspecified)	none (no result: PLK1 PBD block, PI5P4K alpha inh)
Cc1cc(N2CCCC2)ccc1NC(=O)COc1ccccc1	JMJD2A Tudor inconclusive, G9a inh 7.08µM
O=C(NC(=S)Nc1sc2c(c1C(=O)O)CCCC2)c1ccccc1	JMJD2A Tudor inconclusive, PLK1 PBD block inconclusive, G9a inh inconclusive, BAZ2B block inconclusive
COc1ccc(S(=O)(=O)Nc2c(C(=O)O)[nH]c3ccccc23)cc1OC	JMJD2A Tudor inconclusive, G9a inh 12.6µM, BAZ2B block inconclusive
CCOc1ccccc1NC(=O)Nc1cc(C(=O)NCc2ccc(C)cc2)ccc1N1CCCC1	none (no result: PLK1 PBD block, PI5P4K alpha inh)
COc1ccc(CCNC(=O)c2nnn(CC(=O)Nc3ccc(C)cc3C)c2N)cc1OC	BAZ2B block 79µM
Cc1nc2ccccc2c(=O)n1/N=C/c1ccc(O)c(O)c1O	JMJD2A Tudor 14.1µM, HP1b binding inh inconclusive, PLK1 PBD block 10.6µM, G9a inh 1.26µM, BAZ2B block inconclusive, PI5P4K alpha inh -86.1
CC(C)Cc1nn2c(=O)cc(COC(=O)c3ccc(NC(=O)CCc4ccccc4)cc3)nc2s1	G9a inh inconclusive (no result: PLK1 PBD block, PI5P4K alpha inh)
O=[N+]([O-])c1ccc(NN=Cc2cccc3ccccc23)cc1	none (no result: G9a inh, BAZ2B block)
CN(N=O)c1ccc(C=C2C=Cc3ccccc32)cc1	JMJD2A Tudor inconclusive (no result: G9a inh, BAZ2B block)
Cc1ccc(NS(=O)(=O)c2cccc(C(=O)NN3CCOCC3)c2)cc1	none (no result: JMJD2A Tudor, HP1b binding inh, PLK1 PBD block, G9a inh, PI5P4K alpha inh)
COc1ccc(OCc2n(CC(=O)OC3CC(C)CCC3C(C)C)c3ccccc3[n+]2C)cc1 (stereo unspecified)	JMJD2A Tudor inconclusive, G9a inh inconclusive
Cc1ccc(S(=O)(=O)Nc2nc3ccccc3nc2N2CCN(c3ccccc3F)CC2)cc1	PLK1 PBD block inconclusive, BAZ2B block inconclusive
Cc1ccc(NC(=S)c2ccc3ccccc3n2)c(C)c1	JMJD2A Tudor inconclusive, HP1b binding inh 11µM, PLK1 PBD block 13µM, G9a inh 8.9µM, BAZ2B block 13µM
CCOc1ccc(NC(=O)CCS(=O)(=O)c2ccc(Br)cc2)cc1	JMJD2A Tudor 17.8µM, HP1b binding inh 20µM, PLK1 PBD block 21.2µM, G9a inh 44.7µM, BAZ2B block 35.5µM!
Cc1ccc(N2CC(C(=O)N(C)CC(=O)Nc3ccc(Cl)c(C(F)(F)F)c3)CC2=O)cc1 (stereo unspecified)	none
CC(C)CCNC(=O)NC(=O)COC(=O)/C=C/c1cc(Br)ccc1F	JMJD2A Tudor 14µM, PLK1 PBD block 15µM, PI5P4K alpha inh -62
CCc1ccc2[nH]c(=O)c(CN(CCCN3CCOCC3)C(=O)Nc3ccc(F)cc3)cc2c1	none
O=C(CSC1=NS(=O)(=O)c2cc(F)ccc2N1)Nc1ccccc1	JMJD2A Tudor inconclusive
CNC(CC(=O)c1ccc([N+](=O)[O-])cc1)C(Cl)(Cl)Cl (stereo unspecified)	JMJD2A Tudor inconclusive, HP1b binding inh 16µM, PLK1 PBD block 2.7µM, G9a inh 4µM, BAZ2B block inconclusive
CCC(C)NC(=O)CSc1nc2n[nH]c(C)c2c(=N)n1-c1ccc(C)c(Cl)c1 (stereo unspecified)	none (no result: PLK1 PBD block, PI5P4K alpha inh)
Cc1c(NC(=O)c2cc(-c3cccc(Cl)c3)on2)c(=O)n(-c2ccccc2)n1C	none
O=C(Nc1ccc2ccccc2c1)c1ccccc1O	none
COc1cc(NC(=O)CN(C)Cc2ccc(OC(F)F)cc2)c(C)cc1[N+](=O)[O-]	G9a inh inconclusive
C=CCn1c(CCn2c3ccccc3c3ccccc32)n[nH]c1=S	G9a inh inconclusive
N#C/C(N=Nc1ccccc1O)=N\Nc1ccccc1O	JMJD2A Tudor 22µM, HP1b binding inh 16µM, G9a inh inconclusive, BAZ2B block 11µM, PI5P4K alpha inh inconclusive
CCNC(=O)C1(C)CCCN(C(=O)CCc2cccs2)C1 (stereo unspecified)	none (no result: JMJD2A Tudor, HP1b binding inh, G9a inh, BAZ2B block)
CCN(CC)CCCN1C(=O)C(=O)/C(=C(/O)c2ccc3c(c2)OCCO3)C1c1ccco1 (stereo unspecified)	G9a inh 50.1µM (no result: PI5P4K alpha inh)
CCc1ccc(NC(=O)C(CC)n2c(=O)c(C(F)(F)F)nc3ccccc32)cc1 (stereo unspecified)	none (no result: PLK1 PBD block, PI5P4K alpha inh)
Cc1ccc(C(=O)CN(CCCC(N)=O)S(=O)(=O)c2ccc([N+](=O)[O-])cc2)cc1	none
S=C(c1ccc(-c2ccccc2Cl)o1)N1CCOCC1	JMJD2A Tudor 40µM, HP1b binding inh inconclusive, PLK1 PBD block 5.3µM, G9a inh inconclusive, BAZ2B block 40µM (no result: PI5P4K alpha inh)
CN(CCc1ccccn1)Cc1ccc(Cl)cc1Cl	JMJD2A Tudor 20µM, HP1b binding inh inconclusive, BAZ2B block 50µM (no result: PI5P4K alpha inh)
O=C(CSc1ccc2ccccc2c1)N1CCN(c2ccc(O)cc2)CC1	JMJD2A Tudor 50µM, G9a inh 16µM, BAZ2B block 50µM
Cc1cc(NC(=O)CSc2[nH]c(=O)cc(C(F)(F)F)c2C#N)no1	PI5P4K alpha inh -74.8
CCOc1ccc(NC(C(=O)Nc2cccc(C(C)=O)c2)c2ccccc2)cc1 (stereo unspecified)	JMJD2A Tudor inconclusive, G9a inh 45µM, BAZ2B block 40µM
O=C(N/N=C/c1c(O)ccc2ccccc12)c1ccc(Br)o1	JMJD2A Tudor inconclusive, G9a inh inconclusive, BAZ2B block 56.2µM
C=CCn1c(Cc2nc3ccccc3[nH]2)n[nH]c1=S	JMJD2A Tudor 8.91µM, G9a inh 2µM, BAZ2B block inconclusive (no result: PI5P4K alpha inh)
Cc1[nH]n2cnnc2c(=O)c1Br	BAZ2B block inconclusive, PI5P4K alpha inh -51
COc1ccc(C2CC(=O)N(CC(=O)Nc3ccc(C)c(Cl)c3)c3ccccc3S2)cc1OC (stereo unspecified)	G9a inh inconclusive (no result: PLK1 PBD block, PI5P4K alpha inh)
CC1CCN(CCCCOc2ccc(C(=O)c3ccccc3)cc2)CC1	PLK1 PBD block 27µM, G9a inh 35µM
CCCNC(=O)OCc1cccnc1Sc1ccc(C)cc1	JMJD2A Tudor 45µM, PLK1 PBD block 27µM, PI5P4K alpha inh inconclusive
CC1CCCCN1C(=O)c1ccc2c(c1)N(Cc1ccc(F)cc1)C(=O)c1ccccc1S2(=O)=O (stereo unspecified)	none (no result: PLK1 PBD block, PI5P4K alpha inh)
Cc1cccn2c(=O)c(C(=O)NCc3ccccc3Cl)c(O)nc12	none (no result: PLK1 PBD block, PI5P4K alpha inh)
CCOc1ccc(Nc2ccc([N+](=O)[O-])c3nonc23)cc1	JMJD2A Tudor 35.5µM, HP1b binding inh 12.6µM, G9a inh 25.1µM, BAZ2B block 14.1µM
CC(=O)c1cccc(S(=O)(=O)Nc2cccnc2)c1	G9a inh 45µM
CC1=C(C(=O)N2CCCCC2)C(c2ccc(Cl)cc2)n2c(nc3ccccc32)N1 (stereo unspecified)	none (no result: PLK1 PBD block, PI5P4K alpha inh)
Cc1ccc(Cn2ncc3c4sc(C)cc4n(C)c3c2=O)cc1	none (no result: HP1b binding inh, PLK1 PBD block, G9a inh, BAZ2B block, PI5P4K alpha inh)
